# Assay results taken from PubChem BioAssay (EPA / NIEHS).
# “And” between values parts separate entries of the source, which are not always exact repeats. Equal values may be shown once. Inconclusive results are not listed. A structure can be active in one record and inactive in another. The source made the active and inactive calls. The calls were made as follows: active = hit-call score of the fitted dose curve at least 0.9, where 1 is the maximum; inconclusive = response in the unintended direction; inactive = score below 0.9.
# Target: Glucocorticoid receptor (Homo sapiens) (UniProt P04150)
# Sequence (P04150 whole entry, looked up): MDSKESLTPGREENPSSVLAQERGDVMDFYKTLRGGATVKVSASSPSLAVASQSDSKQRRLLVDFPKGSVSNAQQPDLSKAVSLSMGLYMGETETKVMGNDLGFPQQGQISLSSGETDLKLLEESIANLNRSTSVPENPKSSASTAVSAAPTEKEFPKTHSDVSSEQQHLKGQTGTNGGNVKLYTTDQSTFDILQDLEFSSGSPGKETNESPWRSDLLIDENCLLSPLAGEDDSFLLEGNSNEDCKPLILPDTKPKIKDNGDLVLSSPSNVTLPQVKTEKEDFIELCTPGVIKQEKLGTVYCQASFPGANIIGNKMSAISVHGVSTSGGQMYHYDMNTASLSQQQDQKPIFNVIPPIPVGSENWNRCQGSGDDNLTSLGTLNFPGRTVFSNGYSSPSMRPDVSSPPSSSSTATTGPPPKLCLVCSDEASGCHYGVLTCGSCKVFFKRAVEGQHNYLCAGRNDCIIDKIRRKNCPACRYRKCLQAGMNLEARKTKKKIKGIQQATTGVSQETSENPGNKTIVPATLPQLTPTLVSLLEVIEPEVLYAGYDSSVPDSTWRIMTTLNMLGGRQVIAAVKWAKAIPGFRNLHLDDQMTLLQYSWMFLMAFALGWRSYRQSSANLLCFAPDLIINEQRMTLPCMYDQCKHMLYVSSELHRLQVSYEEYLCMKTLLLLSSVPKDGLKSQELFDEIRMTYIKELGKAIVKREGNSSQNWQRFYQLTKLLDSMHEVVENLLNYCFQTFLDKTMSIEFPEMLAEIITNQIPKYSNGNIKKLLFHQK
# Assay: NVS_NR_hGR: NovaScreen (NVS) Nuclear Receptor Binding Assay for human Glucocorticoid Receptor (GR) (AID 2283363)
# Method: NVS_NR_hGR is a biochemical, single-readout assay that uses extracted gene-proteins in a cell-free assay. Measurements were taken 16 hours after chemical dosing in a 96-well plate.NVS_NR_hGR is one of one assay component(s) measured or calculated from the NVS_NR_hGR assay. It is designed to make measurements of radioligand binding, a form of binding reporter, as detected with scintillation counting signals by Filter-based radiodetection technology.Data from the assay component NVS_NR_hGR was analyzed into 1 assay endpoint. This assay endpoint, NVS_NR_hGR, was analyzed in the positive analysis fitting direction relative to DMSO as the negative control and baseline of activity. Using a type of binding reporter, loss-of-signal activity can be used to understand changes in the binding as they relate to the gene NR3C1. Furthermore, this assay endpoint can be referred to as a primary readout, because the performed assay has only produced 1 assay endpoint. To generalize the intended target to other relatable targets, this assay endpoint is annotated to the nuclear receptor intended target family, where the subfamily is steroidal.
# Binding assays used specific radioligands (tritiated, iodinated) with non-radioactive competitive displacement ligands in agonist or antagonist protocols (as indicated) and various reference compounds and inhibitors to titrate specific binding to receptors and transporters. Most enzyme assays (CYPs, kinases, phosphatases, proteases, HDACs) used recombinant protein and specific substrates (fluorescence mostly, some colorimetric and radioactive) and inhibitors, followed by a biochemical separation of substrate and product. All assays for the biochemical HTS were initially run in duplicate at a single concentration (10 uM for CYP450 assays and 25 uM for all others). […] Each assay was run with positive and negative controls, and concurrent controls on every plate. The follow-up (secondary) screen tested active chemical-pairs in concentration series, as well as a few additional assays not tested in the primary screen, some selected negative inactives, and several cases re-run in the concentration series for confirmatory purposes.
SMILES,outcome,AC50
C[C@]12CC[C@@H]3c4ccc(O)cc4C[C@@H](CCCCCCCCCS(=O)CCCC(F)(F)C(F)(F)F)[C@H]3[C@@H]1CC[C@@H]2O (stereo partly drawn),inactive,13.1 µM (active)
Oc1ccc(C(c2ccc(O)cc2)C(Cl)(Cl)Cl)cc1,,1.01 µM (active)
C=CCOC(Cn1ccnc1)c1ccc(Cl)cc1Cl (stereo not drawn),,15.4 µM (active)
S=C([S-])NCCNC(=S)[S-].[Mn+2],,10.1 µM (active)
O=C(c1ccc(O)cc1O)c1ccc(O)cc1O,,9.33 µM (active) and 8.91 µM (active) and 10.9 µM (active)
CC(C)CCCCCCc1ccc(O)cc1,,7.09 µM (active) and 16.2 µM (active) and 15.9 µM (active)
CCCN(CCC)C(=O)SCC,,7.09 µM (active)
CSC(=O)c1cccc2nnsc12,inactive,
CCCCC(CC)COC(=O)c1ccccc1C(=O)O (stereo not drawn),,7.38 µM (active)
CCCCC(CC)CN1C(=O)C2C3C=CC(C3)C2C1=O (stereo not drawn),,25 µM (active)
CC1(C)C(C=C(Cl)Cl)C1C(=O)OCc1cccc(Oc2ccccc2)c1 (stereo not drawn),inactive,
COC(=O)c1ccccc1C(=O)O,,5.83 µM (active)
